Results: PubChem BioAssay (Tox21)
“And” between values parts separate entries of the source, which are not always exact repeats. Equal entries are not always repeated. Inconclusive results are not listed. The source made the active and inactive calls. Unless noted, calls follow the shape of the dose curve; as a rule, active = well fitted curve in the direction sought with a large enough effect in the repeat runs; inconclusive = weak or mixed curves; inactive = no such curve, though single readings can be large; an effect the other way counts as inactive or inconclusive.

Experiments:
[1] = target: Retinoic acid receptor RXR-alpha (Homo sapiens) (UniProt P19793); assay: qHTS assay to identify small molecule agonists of the RXR signaling pathway (AID 1159527; calls by dose curve; also: nearly all actives have a fitted effect of over 35% in size; also: potency is read from the fitted curve at half-maximal effect)
Method in brief: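 GeneBLAzer RXR-alpha-UAS-bla HEK 293T cells in medium with 2% charcoal-stripped FBS, pre-incubated 5 hr at 37 C, then exposed to compounds 16 hr. Beta-lactamase reporter read by FRET substrate, 2 hr room temperature, 460/530 nm emission.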

[2] = qHTS assay to identify small molecule agonists of the RXR signaling pathway - cell viability counter screen (AID 1159529); also: nearly all actives have a fitted effect of over 50% in size; also: potency is read from the fitted curve at half-maximal effect; as to activity change, negative = cytotoxicity: series mostly up to about 77 µM
Method in brief: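 RXR-alpha-UAS-bla HEK 293T cells in medium with 2% charcoal-stripped FBS were preincubated 5 hr, then exposed to compounds for 16 hr at 37 C. Viability was read as CellTiter-Glo luminescence after 30 min at room temperature.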

[3] = qHTS assay to identify small molecule antagonists of the retinoid acid receptor (RAR) signaling pathway - cell viability counter screen (AID 1159551); also: nearly all actives have a fitted effect of over 35% in size
Method in brief: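 In this counter screen, the RARE-luciferase line C3RL4 was exposed for 6 h at 37 C and 5% CO2 to compounds with retinol at 1 uM final. Cellular ATP, read by luminescence, served as the viability measure.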

[4] = qHTS assay to identify small molecule antagonists of the estrogen related receptor (ERR) signaling pathway from Tox21 library - cell viability counter screen (AID 1224834); also: nearly all actives have a fitted effect of over 30% in size; also: potency is read from the fitted curve at half-maximal effect
Method in brief: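 Counter screen run in ERR cells (2,000 cells/well): cells pre-incubated 6 h, then treated with compounds for 17.5 h at 37 C. Fluorescence was read 30 min after CellTiter-Fluor addition.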

[5] = target: Luciferin 4-monooxygenase (Photinus pyralis) (UniProt P08659); assay: qHTS assay to identify small molecule inhibitors of firefly luciferase (AID 1224835); also: series mostly up to about 120 µM; nearly all actives have a fitted effect of over 25% in size
Method in brief: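 Inhibition of purified Photinus luciferase is measured by luminescence. Substrate levels (D-luciferin, ATP) sit at their KM values. Each compound is tested in a concentration series.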

[6] = qHTS assay to identify small molecule antagonists of the constitutive androstane receptor (CAR) signaling pathway - cell viability counter screen (AID 1224837); also: series mostly up to about 92 µM; nearly all actives have a fitted effect of over 45% in size
Method in brief: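 CITCO at 50 nM final was added alongside compounds (15 concentrations) to double-stable hCAR/CYP2B6-2.2kb HepG2 cells. Following 23 hr at 37 C, cell viability was quantified by CellTiter-Fluor fluorescence intensity.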

[7] = target: Nuclear receptor subfamily 1 group I member 3 (Homo sapiens) (UniProt Q14994); assay: qHTS assay to identify small molecule antagonists of the constitutive androstane receptor (CAR) signaling pathway (AID 1224838); also: nearly all actives have a fitted effect of over 40% in size; also: potency is read from the fitted curve at half-maximal effect
Method in brief: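 Inhibition of CITCO-driven (50 nM final) CYP2B6 reporter expression is measured in HepG2 cells stably carrying hCAR. Fifteen compound concentrations are applied for 24 h at 37 C, followed by luciferase luminescence.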

[8] = target: Nuclear receptor subfamily 1 group I member 3 (Homo sapiens) (UniProt Q14994); assay: qHTS assay to identify small molecule agonists of the constitutive androstane receptor (CAR) signaling pathway (AID 1224839); also: series mostly up to about 92 µM; nearly all actives have a fitted effect of over 15% in size
Method in brief: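 HepG2 cells stably expressing hCAR and a CYP2B6-2.2kb luciferase reporter were treated with compounds at 15 concentrations plus 0.75 uM PK11195 (final) for 24 h at 37 C; luminescence was read after ONE-Glo addition.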

[9] = qHTS assay to identify small molecule antagonists of the estrogen related receptor signaling pathway with the pleiotropic PPARgamma coactivator (PGC) from Tox21 10K library - cell viability counter screen (AID 1224840; active = well fitted cell-killing curve with a large enough effect in the repeat runs, not every such curve was filed as active; also: nearly all actives have a fitted effect of over 40% in size)
Method in brief: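 Readout: fluorescence intensity from CellTiter-Fluor after 30 min at 37 C/5% CO2. Preceded by 17.5 h treatment of PGC/ERR cells with DMSO-dissolved compounds, added 6 h post-seeding.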

[10] = qHTS assay to identify small molecule antagonists of the estrogen related receptor signaling pathway with the pleiotropic PPARgamma coactivator (PGC) from Tox21 10K library (AID 1224841; call rule not given here; also: series mostly up to about 92 µM; actives are mostly falling curves and most rising ones were filed inactive; nearly all actives have a fitted effect of over 50% in size)
Method in brief: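 One-Glo luminescence, measured after half an hour at room temperature, quantified reporter output of PGC/ERR cells. These had been plated at 2,000 per well, incubated 6 h, dosed with compounds in DMSO, then kept 18 h at 37 C.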

[11] = qHTS assay to identify small molecule agonists of the estrogen related receptor signaling pathway with the pleiotropic PPARgamma coactivator (PGC) from Tox21 10K library (AID 1224842); also: nearly all actives have a fitted effect of over 15% in size
Method in brief: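 Luminescence from One-Glo (30 min, room temperature) measured after PGC/ERR cells had 18 h at 37 C with pinned compound (23 nL in DMSO). Cells had been seeded at 2,000 per well and pre-incubated 6 h.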

[12] = qHTS assay to identify small molecule antagonists of the retinoic acid receptor (RAR) signaling pathway (AID 1159552; also: nearly all actives have a fitted effect of over 50% in size)
Method in brief: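 RARE-luc C3RL4 cells; cpds + 1 uM (final) retinol, 6 hr, 37 C/5% CO2; luciferase reagent, 30 min RT, luminescence readout. Inhibitors of retinol-driven signal scored.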

[13] = qHTS assay to identify small molecule agonists of the retinoic acid receptor (RAR) signaling pathway (AID 1159553); also: potency is read from the fitted curve at half-maximal effect
Method in brief: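 In this cell-based screen, 1,000 C3RL4 cells per well were cultured overnight, dosed with test chemicals in DMSO for 6 hr, and assessed for RARE luciferase luminescence.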

[14] = qHTS assay to identify small molecule agonists of the constitutive androstane receptor (CAR) signaling pathway - cell viability counter screen (AID 1224836); also: series mostly up to about 92 µM; nearly all actives have a fitted effect of over 45% in size
Method in brief: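 HepG2 cells stably carrying hCAR and a CYP2B6-2.2kb reporter were plated 4 h, then given compounds at 15 concentrations plus PK11195 (final 0.75 uM). After 23 h at 37 C, viability was read by CellTiter-Fluor fluorescence.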

[15] = qHTS assay to identify small molecule antagonists of the estrogen related receptor (ERR) signaling pathway - cell viability counter screen (AID 1224818); also: series mostly up to about 46 µM
Method in brief: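 Viability of ERR cells, CellTiter-Fluor fluorescence; 17.5 h compound exposure at 37 C, DMSO vehicle; 30 min reagent incubation at 37 C/5% CO2.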

[16] = qHTS assay to identify small molecule antagonists of the estrogen related receptor signaling pathway with the pleiotropic PPARgamma coactivator (PGC) cell viability counter screen (AID 1224822; also: series mostly up to about 46 µM)
Method in brief: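 17.5 h compound treatment of PGC/ERR cells at 37 C; readout CellTiter-Fluor fluorescence; run alongside the PGC/ERR antagonist screen to flag cytotoxic compounds.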
% is scaled to controls: 0 for no effect and ±100 for the full control effect.

Chain of Nuclear receptor subfamily 1 group I member 3 (Homo sapiens) (Q14994 whole entry, looked up): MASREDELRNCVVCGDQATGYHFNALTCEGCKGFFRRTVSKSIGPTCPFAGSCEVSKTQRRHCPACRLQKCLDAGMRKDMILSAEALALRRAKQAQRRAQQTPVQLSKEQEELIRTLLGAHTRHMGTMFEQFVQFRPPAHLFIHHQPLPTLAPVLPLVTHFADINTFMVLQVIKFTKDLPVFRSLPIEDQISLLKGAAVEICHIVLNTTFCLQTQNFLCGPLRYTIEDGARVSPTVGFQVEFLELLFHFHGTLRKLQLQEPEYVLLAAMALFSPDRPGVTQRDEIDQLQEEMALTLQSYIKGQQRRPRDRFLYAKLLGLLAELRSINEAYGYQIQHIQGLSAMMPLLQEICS
Chain of Retinoic acid receptor RXR-alpha (Homo sapiens) (P19793 whole entry, looked up): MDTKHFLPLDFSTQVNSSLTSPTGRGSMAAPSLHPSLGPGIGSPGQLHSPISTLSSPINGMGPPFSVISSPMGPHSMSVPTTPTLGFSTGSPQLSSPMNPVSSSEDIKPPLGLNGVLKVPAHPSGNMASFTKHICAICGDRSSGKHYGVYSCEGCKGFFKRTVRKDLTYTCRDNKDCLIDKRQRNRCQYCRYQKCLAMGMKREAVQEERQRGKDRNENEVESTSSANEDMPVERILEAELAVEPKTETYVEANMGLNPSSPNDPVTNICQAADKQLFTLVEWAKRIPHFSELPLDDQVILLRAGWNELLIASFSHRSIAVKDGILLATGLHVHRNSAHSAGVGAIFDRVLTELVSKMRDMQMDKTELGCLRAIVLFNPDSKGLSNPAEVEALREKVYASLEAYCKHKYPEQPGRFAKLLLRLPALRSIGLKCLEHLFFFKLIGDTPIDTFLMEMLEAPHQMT
Chain of Luciferin 4-monooxygenase (Photinus pyralis) (P08659 whole entry, looked up): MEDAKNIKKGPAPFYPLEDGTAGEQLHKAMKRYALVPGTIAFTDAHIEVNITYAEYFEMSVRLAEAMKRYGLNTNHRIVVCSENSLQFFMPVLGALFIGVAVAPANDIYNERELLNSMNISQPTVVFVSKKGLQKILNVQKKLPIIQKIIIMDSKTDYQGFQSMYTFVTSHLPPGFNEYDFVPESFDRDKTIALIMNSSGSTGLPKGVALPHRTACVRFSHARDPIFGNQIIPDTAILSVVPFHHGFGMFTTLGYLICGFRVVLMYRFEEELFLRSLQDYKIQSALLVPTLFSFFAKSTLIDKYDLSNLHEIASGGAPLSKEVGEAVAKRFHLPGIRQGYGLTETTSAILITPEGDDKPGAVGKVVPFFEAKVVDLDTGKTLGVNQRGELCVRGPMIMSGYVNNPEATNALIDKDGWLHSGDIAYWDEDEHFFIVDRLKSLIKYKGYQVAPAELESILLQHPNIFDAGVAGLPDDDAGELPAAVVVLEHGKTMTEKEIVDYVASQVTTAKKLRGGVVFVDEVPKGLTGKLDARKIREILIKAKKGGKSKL

NC(=O)Nc1ccc(Cl)cc1
inactive: Potency [1] | Potency [2] | Potency [3] | Potency [4] | Potency [5] | Potency [6] | Potency [7] | Potency [8] | Potency [9] | Potency [10] | Potency [11]

CN1CCN(CCCN2c3ccccc3Sc3ccc(S(=O)(=O)N(C)C)cc32)CC1
inactive: Potency [1] | Potency [3] | Potency [5] | Potency [8] | Potency [11]
active: Potency [2] 23.9 µM | Potency [4] 26.6 µM

O=C(O)C(Cc1cc(I)c(O)c(I)c1)c1ccccc1 (stereo not drawn)
inactive: Potency [1] | Potency [2] | Potency [12] | Potency [13] | Potency [5] | Potency [14] | Potency [6] | Potency [8]

Oc1cc(O)c(Cl)cc1Cl
inactive: Potency [1] | Potency [2] | Potency [3] | Potency [4] | Potency [14] | Potency [6] | Potency [7] | Potency [8] | Potency [9] | Potency [10]

COC(=O)[C@@H]1CC2=CC(=O)CC[C@]2(C)[C@@]23O[C@@H]2C[C@@]2(C)[C@@H](CC[C@@]24CCC(=O)O4)[C@H]13
inactive: Potency [1] | Potency [3] | Potency [12] | Potency [13] | Potency [4] | Potency [5] | Potency [14] | Potency [6] | Potency [7] | Potency [8] | Potency [9]

CC(C)(O)c1ccccc1CC[C@@H](SCC1(CC(=O)O)CC1)c1cccc(/C=C/c2ccc3ccc(Cl)cc3n2)c1
inactive: Potency [1] | Potency [2] | Potency [3] | Potency [4] | Potency [5] | Potency [14] | Potency [6] | Potency [9] | Potency [10] | Potency [11]

CC(C)(C)C(=O)O
inactive: Potency [2] | Potency [12] | Potency [13] | Potency [4] | Potency [5] | Potency [14] | Potency [6] | Potency [7] | Potency [8] | Potency [9] | Potency [10] | Potency [11]
active: Potency [1] 39.1 µM

CCCOC(=O)c1ccc(N)cc1
inactive: Potency [1] | Potency [2] | Potency [12] | Potency [5] | Potency [14] | Potency [6] | Potency [7] | Potency [10] | Potency [11]
active: Potency [13] 23.7 µM

CCC(C(=O)OCCOCCN(CC)CC)c1ccccc1 (stereo not drawn)
inactive: Potency [1] | Potency [3] | Potency [12] | Potency [13] | Potency [4] | Potency [5] | Potency [14] | Potency [6]

O=C(O)c1cccnc1C(=O)O
inactive: Potency [1] | Potency [3] | Potency [12] | Potency [13] | outcome [15] | outcome [16] | Potency [4] | Potency [5] | Potency [6] | Potency [9]

CC(=O)Nc1ccccc1C
inactive: Potency [1] | Potency [2] | Potency [3] | Potency [4] | Potency [5] | Potency [14] | Potency [6] | Potency [8] | Potency [9] | Potency [10]

CCCCCCOC(=O)CCCCCCCC(=O)OCCCCCC
inactive: Potency [1] | Potency [2] | Potency [4] | Potency [5] | Potency [14] | Potency [6] | Potency [8] | Potency [9]

C/C(=N/NC(=O)c1ccncc1)C(=O)O
inactive: Potency [1] | Potency [2] | Potency [4] | Potency [5] | Potency [6] | Potency [7] | Potency [8] | Potency [9]

C[N+](C)(C)CCOC(N)=O
inactive: Potency [1] | Potency [3] | Potency [12] | Potency [13] | outcome [15] | outcome [16] | Potency [4] | Potency [5] | Potency [14] | Potency [6] | Potency [7] | Potency [8] | Potency [9]

Nc1ccc(S(=O)(=O)O)c(N)c1
inactive: Potency [1] | Potency [2] | Potency [3] | Potency [4] | Potency [5] | Potency [14] | Potency [6] | Potency [9] | Potency [10]

CCCC(=O)O[C@]1(C(=O)COC(=O)CC)CC[C@H]2[C@@H]3CCC4=CC(=O)CC[C@]4(C)[C@H]3[C@@H](O)C[C@@]21C
inactive: activation [1] 11.5% [at 15.8 µM] | activity change, negative = cytotoxicity [2] 2.05% [at 15.8 µM] | activity change, negative = cytotoxicity [3] -1.52% [at 19 µM] | viability change, negative = cytotoxic [4] 2.61% [at 19 µM] | activity change, negative = inhibition [5] 4.64% [at 23.6 µM] | viability change, negative = cytotoxic [14] 10.6% [at 19 µM] | activity change, negative = cytotoxicity [6] 6.46% [at 19 µM] | activation [8] -0.514% [at 19 µM] | viability change, negative = cytotoxic [9] -4.48% [at 19 µM]

O=C(O)c1snc(Cl)c1Cl
inactive: Potency [1] | Potency [2] | Potency [3] | Potency [4] | Potency [14] | Potency [6] | Potency [7] | Potency [8]

CCCCCCCCCCCC[N+](C)(C)CC(=O)[O-]
inactive: Potency [3] | Potency [12] | Potency [13] | Potency [4] | Potency [5] | Potency [14] | Potency [6] | Potency [7] | Potency [8] | Potency [9]
active: Potency [2] 24.5 µM

CNC(=S)NC
inactive: Potency [3] | Potency [12] | Potency [4] | Potency [14] | Potency [6] | Potency [8] | Potency [9]
active: Potency [1] 38.9 µM

N#C[C@@H]1C[C@@H]2C[C@@H]2N1C(=O)[C@@H](N)C12CC3CC(CC(O)(C3)C1)C2
inactive: Potency [1] | Potency [4] | Potency [5] | Potency [14] | Potency [6] | Potency [7] | Potency [8] | Potency [9] | Potency [10] | Potency [11]

COCc1c(C(C)C)nc(C(C)C)c(/C=C/[C@@H](O)C[C@@H](O)CC(=O)O)c1-c1ccc(F)cc1
inactive: Potency [1] | Potency [3] | Potency [12] | Potency [13] | Potency [4] | Potency [14] | Potency [6] | Potency [8] | Potency [9]
active: Potency [7] 4.73 µM and 6.05 µM

CCn1nc(C)c2c1C(=O)NCC(c1ccc(O)cc1)=N2
inactive: Potency [1] | Potency [3] | Potency [4] | Potency [5] | Potency [14] | Potency [6] | Potency [7] | Potency [8]

CCCCCCCCCCCCCCCCBr
inactive: activation [1] 0.932% [at 15.8 µM] | activity change, negative = cytotoxicity [3] 5.27% [at 19 µM] | activity, negative = inhibition [12] -1.48% [at 19 µM] | Potency [13] | viability change, negative = cytotoxic [4] 0.749% [at 19 µM] | activity change, negative = inhibition [5] 1.26% [at 23.6 µM] | viability change, negative = cytotoxic [14] 0.618% [at 19 µM] | activity change, negative = cytotoxicity [6] -0.0926% [at 19 µM] | activity, negative = inhibition [7] -0.414% [at 19 µM] | activation [8] -0.821% [at 19 µM] | viability change, negative = cytotoxic [9] 7.8% [at 19 µM] | activity, negative = inhibition [10] 36.1% [at 19 µM] | activation [11] 1.63% [at 19 µM]
